Values joined by “and” are separate entries in the source; they are usually repeats but may differ in a detail not shown here. Equal values may be shown once. Some compounds were tested as several samples or in several runs, with calls that do not always agree. Active and inactive are the calls of the source. Unless noted, calls follow the shape of the dose curve; as a rule, active = well fitted curve in the direction sought with a large enough effect in the repeat runs; inconclusive = weak or mixed curves; inactive = no such curve, though single readings can be large; an effect the other way counts as inactive or inconclusive.
Assays:
[1] = test system: thyroid hormone receptor (rat, GH3 cells); assay: qHTS assay to identify small molecule agonists of the thyroid receptor (TR) signaling pathway (AID 743066; calls by dose curve)
[2] = qHTS assay to identify small molecule antagonists of the estrogen receptor alpha (ER-alpha) signaling pathway - cell viability counter screen (AID 743074; calls by dose curve;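 also: HEK293 cells carrying ER-alpha-UAS-bla reporter stimulated with 17beta-estradiol; nearly all actives have a fitted effect of over 45% in size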; also: potency is read from the fitted curve at half-maximal effect)
[3] = qHTS assay to identify small molecule antagonists of the estrogen receptor alpha (ER-alpha) signaling pathway using the BG1 cell line - cell viability counter screen (AID 743081);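 also: compound given together with 17beta-estradiol as the ER stimulus; nearly all actives have a fitted effect of over 45% in size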; also: potency is read from the fitted curve at half-maximal effect
Aromatase (Homo sapiens) = Aromatase (Homo sapiens) (UniProt P11511); assay: qHTS assay to identify aromatase inhibitors (AID 743083); also: nearly all actives have a fitted effect of over 55% in size; also: potency is read from the fitted curve at half-maximal effect
[4] = qHTS assay to identify aromatase inhibitors - cell viability counter screen (AID 743084);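 also: cells stimulated with testosterone during compound exposure; nearly all actives have a fitted effect of over 55% in size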; also: potency is read from the fitted curve at half-maximal effect
[5] = target: Aryl hydrocarbon receptor (Homo sapiens) (UniProt P35869); assay: qHTS assay to identify small molecule that activate the aryl hydrocarbon receptor (AhR) signaling pathway (AID 743085); also: nearly all actives have a fitted effect of over 15% in size; also: potency is read from the fitted curve at half-maximal effect;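 as to activation: HG2L7.5c1 human HepG2 liver cells with stably integrated DRE-driven firefly reporter; series mostly up to about 70 µM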
Outline: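 A multiplexed format paired cell viability (CellTiter-Fluor fluorescence) with AhR-dependent luciferase output (ONE-Glo luminescence) in the same wells of HepG2 DRE-luc cells after 24 h compound exposure at 37C.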

[6] = qHTS assay to identify small molecule that activate the aryl hydrocarbon receptor (AhR) signaling pathway - cell viability counter screen (AID 743086);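 also: HepG2 liver cells carrying the AhR DRE luciferase reporter; series mostly up to about 70 µM; nearly all actives have a fitted effect of over 45% in size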
Outline: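 HepG2-AhR-luc (HG2L7.5c1) cells, 4000/well, treated 24 h at 37 C with compound; viability measured as CellTiter-Fluor fluorescence after 30 min in the same wells as the luciferase read.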

[7] = target: Peroxisome proliferator-activated receptor gamma (Homo sapiens) (UniProt P37231); assay: qHTS assay to identify small molecule agonists of the peroxisome proliferator-activated receptor gamma (PPARg) signaling pathway (AID 743094; active = well fitted activation curve with a large enough effect in the signal ratio in the repeat runs, not every such curve was filed as active; inconclusive = weak or mixed curves, or effect the other way; inactive = no such curve, though single readings can be large or run the other way; the % refers to the signal ratio)
Outline: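 Compounds dissolved in DMSO were added to PPARg UAS-bla HEK293H cells for 17 h at 37C, and reporter expression was quantified by fluorescence intensity after 1 h with LiveBLAzer B/G FRET substrate.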

[8] = target: Peroxisome proliferator-activated receptor gamma (Homo sapiens) (UniProt P37231); assay: qHTS assay to identify small molecule antagonists of the peroxisome proliferator-activated receptor gamma (PPARg) signaling pathway (AID 743191; calls by dose curve; also: nearly all actives have a fitted effect of over 30% in size; also: potency is read from the fitted curve at half-maximal effect)
Outline: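 GeneBLAzer PPARg UAS-bla HEK293H cells, 5 h post-plating, exposed to compounds 17 h at 37C. LiveBLAzer B/G FRET substrate added for 1 h at room temperature; beta-lactamase reporter read by fluorescence intensity.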

[9] = qHTS assay to identify small molecule antagonists of the peroxisome proliferator-activated receptor gamma (PPARg) signaling pathway - cell viability counter screen (AID 743194); also: nearly all actives have a fitted effect of over 55% in size; also: potency is read from the fitted curve at half-maximal effect
Outline: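 Cytotoxicity counter screen in PPARg-bla HEK293H cells, same wells as reporter assay. Compounds plus 50 nM rosiglitazone (final) for 17 h at 37 C, then viability read by CellTiter-Glo luminescence.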

[10] = qHTS assay for small molecule agonists of the antioxidant response element (ARE) signaling pathway (AID 743202; active = well fitted activation curve with a large enough effect in the signal ratio in the repeat runs, not every such curve was filed as active; inconclusive = weak or mixed curves, or effect the other way; inactive = no such curve, though single readings can be large or run the other way; the % refers to the signal ratio; also: potency is read from the fitted curve at half-maximal effect)
Outline: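 ARE-bla HepG2 cells (beta-lactamase reporter under the antioxidant response element), plated 5 hours, then exposed to compounds 16 hours at 37 C. LiveBLAzer B/G FRET substrate added for 2 hours at room temperature; fluorescence intensity read.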

[11] = qHTS assay for small molecule agonists of the antioxidant response element (ARE) signaling pathway - cell viability counter screen (AID 743203; calls by dose curve; also: nearly all actives have a fitted effect of over 55% in size; also: potency is read from the fitted curve at half-maximal effect)
Outline: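 Following 16 hrs of compound treatment at 37C, HepG2 cells with an ARE-controlled beta-lactamase gene were lysed with CellTiter-Glo. Luminescence was read after 30 min at room temperature.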

[12] = qHTS assay for small molecule activators of the heat shock response signaling pathway - cell viability counter screen (AID 743209); also: nearly all actives have a fitted effect of over 50% in size
Outline: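 Readout: CellTiter-Glo luminescence, 30 min at room temperature. System: HSE-bla HeLa cells, 1500/well, plated overnight. Treatment: compounds in DMSO, 5 h at 37 C.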

[13] = qHTS assay for small molecule activators of the heat shock response signaling pathway (AID 743210; active = well fitted activation curve with a large enough effect in the signal ratio in the repeat runs, with a control signal flat, not every such curve was filed as active; inconclusive = weak or mixed curves; the % refers to the signal ratio; also: series mostly up to about 63 µM)
Outline: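 HSE-bla HeLa cells (beta-lactamase reporter under heat shock response elements), plated overnight, then exposed to compounds 5 h at 37 C; LiveBLAzer B/G FRET substrate added, 2.5 h at room temperature, fluorescence intensity read.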

[14] = qHTS assay to identify small molecule agonists of the peroxisome proliferator-activated receptor delta (PPARd) signaling pathway - cell viability counter screen (AID 743211); also: nearly all actives have a fitted effect of over 55% in size
Outline: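 Tox21 library compounds, delivered in DMSO, were incubated 17 h with PPARd-bla HEK293H cells; cytotoxicity was taken from CellTiter-Glo luminescence read 30 min after reagent addition.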

[15] = target: Peroxisome proliferator-activated receptor delta (Homo sapiens) (UniProt Q03181); assay: qHTS assay to identify small molecule agonists of the peroxisome proliferator-activated receptor delta (PPARd) signaling pathway (AID 743212; calls by dose curve)
Outline: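 GeneBLAzer UAS-bla HEK293H cells carrying a PPARδ construct were exposed to compounds at 37 °C. Beta-lactamase activity was read by FRET fluorescence after 2 h at room temperature with LiveBLAzer B/G substrate.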

[16] = target: Estrogen receptor (Homo sapiens) (UniProt P03372); assay: qHTS assay to identify small molecule antagonists of the estrogen receptor alpha (ER-alpha) signaling pathway (AID 743069; active = well fitted curve in the direction sought with a large enough effect in the signal ratio in the repeat runs, not every such curve was filed as active; inconclusive = weak or mixed curves, or effect the other way; inactive = no such curve, though single readings can be large or run the other way; the % refers to the signal ratio; also: potency is read from the fitted curve at half-maximal effect)
Outline: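 HEK293 ER-alpha-UAS-bla GripTite cells, held overnight in 2% charcoal-stripped FBS, 5,000 cells/well, preincubated 4 h, then compound plus 17beta-estradiol for 18 h at 37C. Beta-lactamase read by LiveBLAzer B/G FRET substrate, 2 h at room temperature.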

[17] = target: Estrogen receptor (Homo sapiens) (UniProt P03372); assay: qHTS assay to identify small molecule agonists of the estrogen receptor alpha (ER-alpha) signaling pathway (AID 743075; calls by dose curve; also: potency is read from the fitted curve at half-maximal effect)
[18] = target: Estrogen receptor (Homo sapiens) (UniProt P03372); assay: qHTS assay to identify small molecule agonists of the estrogen receptor alpha (ER-alpha) signaling pathway using the BG1 cell line (AID 743079); also: nearly all actives have a fitted effect of over 20% in size
[19] = qHTS assay to identify small molecule antagonists of the estrogen receptor alpha (ER-alpha) signaling pathway using the BG1 cell line (AID 743080; calls by dose curve;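 also: BG1 cells stimulated with 17beta-estradiol alongside compound; nearly all actives have a fitted effect of over 25% in size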; also: potency is read from the fitted curve at half-maximal effect)
Outline: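 Endogenous full-length ER-alpha in BG1-Luc-4E2 cells drives a stably integrated 4×ERE luciferase gene; compounds were tested against 17beta-estradiol over 21.5 h, with luminescence and multiplexed viability fluorescence recorded.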

Measured: Potency

Sequence of Aromatase (Homo sapiens) (P11511 whole entry, looked up): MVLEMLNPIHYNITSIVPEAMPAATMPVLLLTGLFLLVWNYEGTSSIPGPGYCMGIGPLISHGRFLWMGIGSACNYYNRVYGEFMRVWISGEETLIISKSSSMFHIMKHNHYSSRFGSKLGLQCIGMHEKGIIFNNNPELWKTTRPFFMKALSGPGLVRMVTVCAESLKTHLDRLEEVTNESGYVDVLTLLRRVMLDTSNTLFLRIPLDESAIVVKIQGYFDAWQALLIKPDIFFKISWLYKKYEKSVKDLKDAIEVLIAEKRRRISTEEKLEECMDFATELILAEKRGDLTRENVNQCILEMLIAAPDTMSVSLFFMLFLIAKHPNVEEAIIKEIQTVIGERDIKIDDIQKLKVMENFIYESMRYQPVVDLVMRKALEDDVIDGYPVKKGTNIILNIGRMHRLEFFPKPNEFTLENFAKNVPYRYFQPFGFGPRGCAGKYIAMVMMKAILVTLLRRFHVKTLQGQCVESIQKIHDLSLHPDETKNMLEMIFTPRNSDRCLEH
Sequence of Aryl hydrocarbon receptor (Homo sapiens) (P35869 whole entry, looked up): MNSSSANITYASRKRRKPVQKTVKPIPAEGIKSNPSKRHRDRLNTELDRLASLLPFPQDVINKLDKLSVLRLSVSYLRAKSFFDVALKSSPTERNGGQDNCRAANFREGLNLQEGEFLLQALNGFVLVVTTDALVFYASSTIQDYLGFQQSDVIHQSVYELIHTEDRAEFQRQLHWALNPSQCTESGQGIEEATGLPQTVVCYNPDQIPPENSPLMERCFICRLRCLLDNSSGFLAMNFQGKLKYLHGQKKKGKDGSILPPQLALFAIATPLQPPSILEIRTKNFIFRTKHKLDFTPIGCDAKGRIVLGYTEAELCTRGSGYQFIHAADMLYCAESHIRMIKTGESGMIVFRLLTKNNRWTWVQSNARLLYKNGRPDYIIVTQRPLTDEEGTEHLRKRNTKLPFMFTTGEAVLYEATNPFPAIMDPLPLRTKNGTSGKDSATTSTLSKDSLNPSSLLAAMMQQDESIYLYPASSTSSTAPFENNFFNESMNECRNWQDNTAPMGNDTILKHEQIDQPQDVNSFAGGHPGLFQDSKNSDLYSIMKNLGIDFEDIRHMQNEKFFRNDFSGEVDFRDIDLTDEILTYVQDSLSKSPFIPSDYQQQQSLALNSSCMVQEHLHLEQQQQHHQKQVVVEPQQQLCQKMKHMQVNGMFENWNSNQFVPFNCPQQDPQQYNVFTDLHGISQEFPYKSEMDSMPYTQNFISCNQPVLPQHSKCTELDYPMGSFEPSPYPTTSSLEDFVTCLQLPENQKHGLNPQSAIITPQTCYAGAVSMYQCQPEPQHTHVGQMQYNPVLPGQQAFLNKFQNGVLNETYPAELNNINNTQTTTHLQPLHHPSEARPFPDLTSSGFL
Sequence of Peroxisome proliferator-activated receptor delta (Homo sapiens) (Q03181 whole entry, looked up): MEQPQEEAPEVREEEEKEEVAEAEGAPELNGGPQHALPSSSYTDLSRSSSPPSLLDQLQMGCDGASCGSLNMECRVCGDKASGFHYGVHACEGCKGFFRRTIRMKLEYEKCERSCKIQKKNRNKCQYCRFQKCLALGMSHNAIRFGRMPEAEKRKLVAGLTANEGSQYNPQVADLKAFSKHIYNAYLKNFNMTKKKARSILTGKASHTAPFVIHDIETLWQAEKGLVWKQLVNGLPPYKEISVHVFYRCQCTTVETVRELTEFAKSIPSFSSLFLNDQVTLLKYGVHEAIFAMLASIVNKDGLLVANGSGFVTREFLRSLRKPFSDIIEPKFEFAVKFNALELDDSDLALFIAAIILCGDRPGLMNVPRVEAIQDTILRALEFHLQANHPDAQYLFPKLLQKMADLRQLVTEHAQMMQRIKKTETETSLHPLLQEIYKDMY
Sequence of Peroxisome proliferator-activated receptor gamma (Homo sapiens) (P37231 whole entry, looked up): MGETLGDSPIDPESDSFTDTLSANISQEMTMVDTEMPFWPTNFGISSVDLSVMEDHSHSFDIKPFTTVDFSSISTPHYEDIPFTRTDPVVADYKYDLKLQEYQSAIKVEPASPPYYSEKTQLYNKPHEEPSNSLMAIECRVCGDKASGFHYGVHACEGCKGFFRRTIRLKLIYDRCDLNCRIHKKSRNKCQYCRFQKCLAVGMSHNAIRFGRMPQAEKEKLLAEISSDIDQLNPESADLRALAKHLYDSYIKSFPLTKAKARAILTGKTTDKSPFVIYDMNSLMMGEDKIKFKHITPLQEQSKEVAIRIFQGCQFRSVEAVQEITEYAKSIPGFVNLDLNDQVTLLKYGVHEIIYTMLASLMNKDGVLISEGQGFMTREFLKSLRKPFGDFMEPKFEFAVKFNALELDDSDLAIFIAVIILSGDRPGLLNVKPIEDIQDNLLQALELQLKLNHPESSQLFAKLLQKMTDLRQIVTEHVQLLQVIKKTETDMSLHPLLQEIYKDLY
Sequence of Estrogen receptor (Homo sapiens) (P03372 whole entry, looked up): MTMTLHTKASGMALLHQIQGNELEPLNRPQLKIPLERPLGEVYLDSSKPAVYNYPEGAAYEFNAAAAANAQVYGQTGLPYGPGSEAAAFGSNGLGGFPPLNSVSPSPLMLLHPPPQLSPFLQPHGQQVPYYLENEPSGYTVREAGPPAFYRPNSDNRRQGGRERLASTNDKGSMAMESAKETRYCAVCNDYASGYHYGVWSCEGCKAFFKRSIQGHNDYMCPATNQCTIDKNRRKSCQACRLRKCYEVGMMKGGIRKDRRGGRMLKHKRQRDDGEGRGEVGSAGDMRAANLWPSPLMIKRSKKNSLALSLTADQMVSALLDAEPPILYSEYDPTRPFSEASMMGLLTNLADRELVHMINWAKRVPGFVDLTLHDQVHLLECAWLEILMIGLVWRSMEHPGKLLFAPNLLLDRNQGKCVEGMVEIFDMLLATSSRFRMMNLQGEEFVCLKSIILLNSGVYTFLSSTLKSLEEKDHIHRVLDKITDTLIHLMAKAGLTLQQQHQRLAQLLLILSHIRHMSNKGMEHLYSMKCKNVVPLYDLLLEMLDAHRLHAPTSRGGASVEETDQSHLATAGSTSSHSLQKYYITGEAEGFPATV

CC(C)(N=C=O)c1cccc(C(C)(C)N=C=O)c1
not listed: [16] | [17] | [18] | [19]
inactive: all other assays above

Clc1ccc(Cl)c(Cl)c1Cl
not listed: [16] | [17] | [18] | [19]
inactive: all other assays above

CC1=CC[C@H]2C[C@@H]1C2(C)C
not listed: [5] | [8]
inactive: all other assays above

CC#C[C@]1(O)CC[C@H]2[C@@H]3CCC4=CC(=O)CCC4=C3[C@@H](c3ccc(N(C)C)cc3)C[C@@]21C
inactive: [1] | [2] | [17] | [3] | [4] | [5] | [6] | [11] | [12]
active: [19] 16.8 µM and 68.6 µM | Aromatase (Homo sapiens) 11.9 µM and 30.6 µM

Cc1ccc(N)c(S(=O)(=O)O)c1
not listed: [16] | [17] | [18] | [19]
inactive: all other assays above

O=C(Oc1ccccc1)c1ccc(O)cc1
not listed: [16] | [17] | [18] | [19]
inactive: all other assays above

CCCCCCC(C)(C)S
not listed: [15] | [16] | [17] | [18] | [19]
inactive: all other assays above

OCCOCCOCCOCCO
not listed: [7] | [8]
inactive: all other assays above

Oc1c(Cl)cc(Cl)c(Cl)c1Cl
inactive and 68.6 µM (active): [19]
active: [16] 34 µM [inconclusive] | [2] 53.8 µM | [8] 17 µM
not listed: [5] | [9] | [10] | [13] | [15] | [18]
inactive: all other assays above

ClC1=C(Cl)C(Cl)(Cl)C(Cl)=C1Cl
active: [9] 2.2 µM and 3.09 µM | [11] 13.8 µM and 12.2 µM
inactive and 48.6 µM (active): Aromatase (Homo sapiens)
not listed: [2] | [7] | [8] | [10] | [13]
inactive: all other assays above

NS(=O)(=O)c1cc2c(cc1Cl)NC=NS2(=O)=O
not listed: [2]
inactive: all other assays above

Cc1ccc(C(=O)O)o1
not listed: [10] | [16] | [17] | [18] | [19]
inactive: all other assays above

CN(C)c1cccc(O)c1
active: [5] 15.6 µM and 30.6 µM | [10] 55.3 µM
not listed: [16] | [17] | [18] | [19]
inactive: all other assays above

CC1CC(OC(=O)c2ccccc2O)CC(C)(C)C1 (stereo unspecified)
not listed: [12] | [13] | [16] | [17] | [18] | [19]
inactive: all other assays above

Cc1cc(O)c2c(c1)C(=O)c1cc(O)cc(O)c1C2=O
inactive: [1] | [16] | [2] | [19] | [6] | [7] | [9] | [12]
active: [3] 29.9 µM and 24.3 µM | Aromatase (Homo sapiens) 23.8 µM and 54.5 µM | [4] 11.9 µM and 24.3 µM | [5] 5.97 µM and 34.4 µM | [10] 4.23 µM | [11] 23.8 µM

CC1COc2ccccc2N1C(=O)C(Cl)Cl (stereo unspecified)
active: [17] 24.5 µM [inconclusive] | [19] 30.6 µM and 68.5 µM | [4] 27.3 µM | [8] 24.5 µM | [10] 19.3 µM and 27.3 µM
17.2 µM (active) and inactive: [5]
61 µM (active) and inactive: Aromatase (Homo sapiens)
not listed: [7] | [15]
inactive: all other assays above

O=[N+]([O-])c1cc(N(CCO)CCO)ccc1NCCO
active: [3] 48.5 µM | [4] 48.5 µM and 61.1 µM
not listed: Aromatase (Homo sapiens) | [6] | [7] | [8] | [19]
inactive: all other assays above

— PubChem BioAssay (Tox21)
